Rtt109 Vps75: inhibitors of Candida albicans Rtt109/Vps75 histone acetyltransferase; Q5AAJ8; purified Rtt109/Vps75, ThioGlo CoA-SH fluorescence, 4 h; inhibition, % at 34.9 µM; hit rate 0.16% among 330,000;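 active means inhibition of at least 50% in every replicate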
Target sequence (Q5AAJ8 whole entry, looked up): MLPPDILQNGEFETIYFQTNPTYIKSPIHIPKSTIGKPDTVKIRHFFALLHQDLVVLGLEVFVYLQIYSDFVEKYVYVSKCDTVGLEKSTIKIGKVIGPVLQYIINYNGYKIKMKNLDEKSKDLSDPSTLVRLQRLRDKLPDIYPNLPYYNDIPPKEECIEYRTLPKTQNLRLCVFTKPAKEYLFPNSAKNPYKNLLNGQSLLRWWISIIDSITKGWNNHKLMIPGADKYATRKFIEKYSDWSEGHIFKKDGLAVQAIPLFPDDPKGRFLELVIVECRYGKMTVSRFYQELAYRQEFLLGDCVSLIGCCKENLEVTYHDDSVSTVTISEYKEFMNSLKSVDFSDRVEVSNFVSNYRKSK
PglD DTNB: inhibitors of Campylobacter jejuni PglD acetyltransferase. inhibition, % at 12.5 µM. purified PglD enzyme, DTNB colorimetric CoA detection. hit rate 0.098% among 360,000; in the data active means inhibition above about 16%, passing the limit was not always enough
DENV2 CPE: DENV2-induced cell death inhibition | DENV2-infected cells, cytopathic effect rescue, plate reader | CPE inhibition, % at 9.99 µM | hit rate 1.7% among 350,000; in the data active means CPE inhibition above about 20%, passing the limit was not always enough; tested in BHK-21 cells;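 further: 0% = median of neutral control wells and 100% = median of positive control wells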
N-glyco inh: N-linked glycosylation inhibition; reporter increase, % at 12.5 µM; D54 ERlucT glycosylation luciferase reporter, 24 h; percent of 100 nM tunicamycin response; hit rate 0.23% among 360,000;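 active means mean luciferase reporter signal, scaled so untreated is 0 and the glycosylation-blocking control 100, at or above a set limit in every replicate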;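 further: luciferase carries N-glycosylation sites so blocking glycosylation raises the light; 0% = median of neutral control wells and 100% = median of 100 nM tunicamycin wells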
* = called active by the depositor; ! = not active in a repeat. The sample as a whole holds a higher share of hits than the screen did.

Screening C[C@@H]1CN([C@@H](C)CO)C(=O)Cc2cc(NS(=O)(=O)c3ccccc3)ccc2O[C@@H]1CN(C)S(C)(=O)=O returned PglD DTNB -2.8 and DENV2 CPE 24.2*.
Screening O=C(NCC1CCCO1)c1cc(-c2ccccc2)on1 (stereo not drawn) returned PglD DTNB 1.6 and N-glyco inh 34.1*.
For COc1ccc2c3c([nH]c2c1)[C@@H](CO)N(Cc1ccc(F)cc1)CC31CCN(C(=O)NC(C)C)CC1 the results were DENV2 CPE 9.1.
C/C=C/c1ccc([C@@H]2[C@H](CO)N(C(=O)CC)C23CN(C(=O)c2ccccc2)C3)cc1 was read as DENV2 CPE -9.0.
CCc1nn2c(NCCCO)cc(C)nc2c1-c1ccc(F)cc1 was read as Rtt109 Vps75 4.7, PglD DTNB 5.8, DENV2 CPE 18.1 and N-glyco inh 28.4*.
Screening C[C@H](CO)N1C[C@H](C)[C@@H](CN(C)Cc2ccncc2)Oc2ccc(NS(=O)(=O)c3ccccc3)cc2C1=O returned PglD DTNB -3.5 and DENV2 CPE 2.9.
Cc1ccc(C(=O)NC(=C(Cl)Cl)S(=O)(=O)c2ccc(C)cc2)cc1 was read as Rtt109 Vps75 4.4, PglD DTNB 6.9 and N-glyco inh inconclusive.
CCC(=O)N1[C@@H]2c3ccc(-c4ccc(F)cc4)c(=O)n3C[C@@H]2[C@@H](CO)[C@@H]1C(=O)N(C)C was read as PglD DTNB -0.1 and DENV2 CPE 0.0.
`O=C(C[C@H]1C=C[C@@H](NS(=O)(=O)c2ccccc2)[C@@H](CO)O1)N1CCc2ccccc2C1` gave PglD DTNB -5.9 and DENV2 CPE -0.8.
`C[C@H]1CN([C@@H](C)CO)C(=O)Cc2cc(NC(=O)NC3CCCCC3)ccc2O[C@H]1CN(C)C` gave PglD DTNB 6.2 and DENV2 CPE 9.9.
C/C=C/c1ccc([C@H]2[C@@H](CO)N(C(C)=O)[C@H]2CNC(=O)CC2CC2)cc1 was read as PglD DTNB 0.3 and DENV2 CPE -8.6.
CCCCOc1ccc(C(=O)N/N=C/c2ccc(OCCN3CCCCC3)c(OC)c2)cc1 was read as Rtt109 Vps75 12.0, PglD DTNB 2.3, DENV2 CPE 32.2* and N-glyco inh 2.3.
O=C(NCc1nc2ccccc2[nH]1)C1=C[C@H](C2CCCCC2)C[C@H](OCc2ccc(CO)cc2)O1 was read as Rtt109 Vps75 -0.5, PglD DTNB 4.5, DENV2 CPE 21.1*! and N-glyco inh -2.4.
For CCCC#Cc1ccc([C@H]2[C@@H](CO)N3C(=O)CN(C(=O)Nc4ccccc4)C[C@@H]23)cc1 the results were DENV2 CPE -2.3.
O=C(Nc1ccc(F)cc1)N1C[C@H]2[C@@H](c3ccccc31)[C@@H](CO)N2Cc1ccccc1Cl was read as PglD DTNB -1.5 and DENV2 CPE 30.0*.
For CN1CCc2cccc3c2[C@H]1Cc1ccc(O)c(O)c1-3 the results were Rtt109 Vps75 100.3*!, PglD DTNB 3.4, DENV2 CPE -0.4 and N-glyco inh -8.6.
Screening CC(C)NC(=O)N1[C@H](CO)[C@H]2c3ccccc3N(C(=O)Nc3ccc(F)cc3)C[C@H]21 returned PglD DTNB 2.4 and DENV2 CPE 27.0*.
`Nc1cccc(O)c1` gave Rtt109 Vps75 -3.6, PglD DTNB -1.0, DENV2 CPE 21.4* and N-glyco inh 1.4.
For CN(C)C(=O)c1ccc(-c2ccc([C@H]3[C@@H](CO)N4C(=O)CN(C(=O)C5CCCC5)C[C@@H]34)cc2)cc1 the results were DENV2 CPE -21.2.
`C[C@@H]1CN([C@@H](C)CO)C(=O)c2cccc(NC(=O)Nc3ccccc3)c2O[C@@H]1CN(C)CC1CCCCC1` gave PglD DTNB 4.3 and DENV2 CPE 35.9*.
Screening COc1ccc(C)cc1NC(=O)C(OC(=O)c1cnc(C)cn1)c1ccccc1 (stereo not drawn) returned Rtt109 Vps75 25.7, DENV2 CPE 2.9 and N-glyco inh 1.2.
`Cc1noc(C)c1S(=O)(=O)Nc1ccc2c(c1)C(=O)N([C@H](C)CO)C[C@H](C)[C@H](CN(C)C(=O)Nc1ccccc1)OCCCC[C@@H](C)O2` gave PglD DTNB 13.6 and DENV2 CPE 89.0*.
C=CC[C@H](CC(=O)NCCO)C(=O)NCCOC(=O)[C@@H](CC=C)Cc1ccc(F)cc1 was read as Rtt109 Vps75 2.1, PglD DTNB 2.9, DENV2 CPE 46.9* and N-glyco inh -0.9.
`Cc1ccc(S(=O)(=O)N[C@H]2C=C[C@@H](CC(=O)NC3CCCCC3)O[C@H]2CO)cc1` gave PglD DTNB 2.2 and DENV2 CPE 3.3.
Screening CCOc1cc(S(=O)(=O)N2CC=C(c3ccc(F)cc3)CC2)c(OCC)cc1-n1cnnn1 returned Rtt109 Vps75 -6.8, PglD DTNB 2.0 and N-glyco inh 8.4.
For CCC(=O)N1CC2(C1)[C@H](c1ccccc1)[C@@H](CO)N2C(=O)NC(C)C the results were DENV2 CPE 29.1*.
For COc1ccc(N2CCN(Cc3nc4c(c(=O)[nH]c(=O)n4C)n3Cc3cccc(Cl)c3)CC2)cc1 the results were Rtt109 Vps75 -4.4, DENV2 CPE 98.1* and N-glyco inh -1.4.
For COCCNC(=O)C1CCC(CNS(=O)(=O)c2ccc(F)cc2)CC1 (stereo not drawn) the results were Rtt109 Vps75 -6.6, PglD DTNB -0.9, DENV2 CPE 34.0* and N-glyco inh 2.1.
CCCNC(=O)C[C@H]1CC[C@H]2[C@@H](COC[C@@H](O)CN2C(=O)c2cc(Cl)cc(Cl)c2)O1 was read as PglD DTNB -2.6 and DENV2 CPE 1.6.
For O=C(C[C@H]1CC[C@H]2[C@@H](COC[C@H](O)CN2S(=O)(=O)c2cccc(Cl)c2)O1)N1CCOCC1 the results were PglD DTNB -0.1 and DENV2 CPE 21.2*.
For O=C(Nc1ccc(F)cc1)N1CC(=O)N2[C@H](CO)[C@H](c3ccc(C#CC4CC4)cc3)[C@H]2C1 the results were DENV2 CPE 34.6*.
For CN(C(=O)c1ccc(Br)o1)C1CCCCC1 the results were Rtt109 Vps75 -4.3, PglD DTNB -3.0, DENV2 CPE 60.8* and N-glyco inh -0.3.
For O=C(Nc1ccccc1F)N1C[C@H]2[C@@H](c3ccccc31)[C@H](CO)N2C(=O)C1CCCC1 the results were PglD DTNB 7.9 and DENV2 CPE -14.5.
For Cc1cc(Br)ccc1NC(=O)CN(C)C(=O)COc1cccc2c1OC(C)(C)C2 the results were Rtt109 Vps75 0.5, PglD DTNB 2.8, DENV2 CPE 90.8* and N-glyco inh 11.8.
`CO[C@@H]1CN(C)C(=O)c2cc(NC(=O)C3CCC3)ccc2OC[C@H](C)N(C(=O)NC(C)C)C[C@@H]1C` gave PglD DTNB -2.0 and DENV2 CPE 5.0.
CC(C)C(=O)Nc1nnc(CCN2CCCCC2)s1 was read as Rtt109 Vps75 52.1*, PglD DTNB 6.6 and N-glyco inh 0.9.
`CC1Sc2ccccc2N(CC(=O)N(C(C)C)C(C)C)C1=O` (stereo not drawn) gave Rtt109 Vps75 51.0*, PglD DTNB -1.2 and N-glyco inh 1.5.
Screening C[C@H]1CN([C@@H](C)CO)C(=O)c2cccc(NS(=O)(=O)c3ccc(Cl)cc3)c2O[C@H]1CN(C)S(=O)(=O)c1ccc(F)cc1 returned PglD DTNB -1.9 and DENV2 CPE -11.1.
